Bioassay records deposited in PubChem BioAssay by National Center for Advancing Translational Sciences (NCATS).
Rows were chosen to be rich in hits. Some 21% of all compounds tested hit in one or more screens of this group.
Pf growth 48h: inhibits P. falciparum growth in the first generation, 48 h | Potency, µM (highest dose often 28.7 µM), for inactives: at the top dose activity change, negative = inhibition, hits mostly inhibitors | P. falciparum luciferase growth in erythrocytes, 48 h | 310,000 tested, 5.9% active; note: potency is the fitted concentration of half-maximal effect; % is set by controls: 0 for no effect and ±100 for the full control effect
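Read-out is firefly luciferase luminescence from an integrated reporter in P. falciparum, so falling signal marks reduced parasite growth. Infected erythrocytes were at 2% hematocrit and 0.1% parasitemia (final) in Albumax-supplemented RPMI 1640.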
CHX counter: counter-screen for Shiga toxin inhibitors: cycloheximide protein synthesis inhibition. cell reporter, cycloheximide protein synthesis inhibition counterscreen. max response, %. 300,000 tested, 12% active. AID 2314; in the data active = max response mostly above about 13%, no sharp cut-off; inactive = mostly below about 14%; note: read at 38.3 µM for the half of the compounds with a filed dose; 0% is about no effect
NS1 function inh: influenza NS1 inhibition; Potency, µM (doses to about 46.1 µM), for the others: top-dose activity, positive = more growth; 270,000 tested, 0.4% active; AID 2326; calls by dose curve; note: potency is the fitted concentration of half-maximal effect; actives are rising curves; nearly all actives have a fitted effect of over 50% in size
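Growth recovery, yeast-based: influenza A NS1 expressed in S. cerevisiae causes slow growth, and suppressors are detected by OD600. The parent strain without NS1 is used as positive control.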
Pf growth 96h: inhibits malaria parasite growth, 96 h. P. falciparum luciferase reporter growth, 96 h. Potency, µM (highest dose often 28.7 µM), inactives show at the top dose activity change, negative = inhibition, hits mostly inhibitors. 320,000 tested, 6.9% active. AID 504834; note: potency is the fitted concentration of half-maximal effect; % is set by controls: 0 for no effect and ±100 for the full control effect
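Plates of compound plus infected erythrocytes (2% hematocrit, 0.05% parasitemia final) incubate 96 hours, 37 C, 5% CO2. Detection reagent added; reduced luminescence from the parasites' luciferase reporter flags inhibition.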
Shiga inhibitor: inhibitors of Shiga toxin in Vero cells; 290,000 tested, 9.2% active; Vero cells, Shiga toxin protein synthesis inhibition reporter; AID 2315; inhibition, % at 38.7 µM; in the data active = inhibition mostly above about 28%, no sharp cut-off; inactive = mostly below about 43%; note: 0% is about no effect
Sm TGR block: inhibitors of Schistosoma mansoni thioredoxin glutathione reductase. 360,000 tested, 3% active. Potency, µM (series often up to 114 µM), inactives show top-dose activity change, negative = inhibition, actives largely listed as inhibitors. Q962Y6. purified TGR, DTNB reduction, TNB absorbance 405 nm. AID 485364; note: potency is the fitted concentration of half-maximal effect; % is set by controls: 0 for no effect and ±100 for the full control effect; nearly all actives have a fitted effect of over 60% in size
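First, TGR (20 nM dispensed) and NADPH were mixed with compound. Second, a 15 min room-temperature incubation followed. Third, further NADPH and then DTNB were added to start the reaction. Finally, TNB absorbance was monitored kinetically.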
Starred values were filed as active, the others as inactive; i = inactive; ? = inconclusive; . = not tested or not shown; + = active, no number; [ ] = remark or other dose. Unless noted, calls come from the whole dose curve; as a rule, active = well fitted curve in the direction sought with a large enough effect; inconclusive = small, poorly fitted or top-dose-only effect, or another doubt; inactive = no such curve, though single readings can be large; an effect the other way counts as inactive or inconclusive.

SMILES | Pf growth 48h | CHX counter | NS1 function inh | Pf growth 96h | Shiga inhibitor | Sm TGR block
CC(=O)N1CCOc2ccc(S(=O)(=O)Nc3ccc(C)cn3)cc21 | 4.6% | 9.9 | 3.0% | 14.1% | -12.7 | 3.5%
C[C@@H](N1CCOCC1)[C@@](O)(c1ccccc1)c1ccccn1 | . | . | 2.8% | . | . | .
CCOC(=O)CC(=O)COc1nc2cc3c(nc2o1)CCCC3 | 29.2% | 26.8* | 21.3% | 3.5% | 90.6* | -5.4%
Cc1cccc(NC(=O)CN2C(=O)C3(SCC(=O)N3c3ccccc3)c3ccccc32)c1 (stereo not given) | . | . | . | . | . | -1.5%
CCc1ccc(-n2c(C)nnc2SCc2nc(-c3ccc(OC)cc3)no2)cc1 | . | . | . | . | . | 2.6%
CCc1ccc2nc(N3CCC(C(=O)N4CCC5(CC4)OCCO5)CC3)sc2c1 | 59.6% | 58.2* | . | ? | 130.6* | 4.5%
Cc1nnc(NCc2cccc(Cl)c2)c2ccccc12 | ? | -4.1 | -12.8% | ? | -11.7 | 0.9%
C/C=C/c1ccc(OCC(O)CNCCc2ccc(OC)cc2)c(OC)c1 (stereo not given) | ? | -2.2 | 0.1% | ? | -3.3 | -12.5%
CC(C)(C)c1ccc(/C=N/NC(=S)NC2CCCCC2)cc1 | ? | 13.8 | -0.7% | ? | 46.9* | 2.8%
COc1ccc(-c2ccc(-c3cc(=O)oc4cc(C)cc(C)c34)cc2)cc1 | . | 24.4 | . | . | + | .
Cc1ccccc1/C=N/N1C(=O)CSC1=S | -2.1%[0.00184 µM] | -2.5 | 4.6% | 15.6% | -5.7 | 10µM*
Cc1cc(C)n2cc(CSc3nncn3C)nc2n1 | 5.8% | -2.5 | 3.5% | 20.9% | -9.4 | -3.0%
Cc1cc(C)c(NC(=O)CNC(=O)c2cc(C3CC3)nn2-c2ccccc2)c(C)c1 | -23.8% | . | . | ? | . | 0.0%
COc1ccc(-c2nc3ccccc3s2)cc1NC(=O)c1ccccc1F | . | . | . | . | . | -4.0%
Oc1ccc(-c2csc(-c3ccccc3)n2)cc1O | 104.8% | 32.7* | -198.9% | -27.6% | 71.3* | -28.6%
COc1cccc(/C(C#N)=C/c2c(-c3ccc(Cl)cc3)nc3c(C)cccn23)c1 | 1.31µM* | -0.8 | -3.7% | ? | 5.0 | 15.9%
CCOC(=O)C1(CC2CCCCO2)CCN(C(=O)Nc2ccccc2CC)CC1 (stereo not given) | 0.0% | 1.0 | 4.4% | 35.2% | 3.8 | -2.2%
COc1ccc(-c2cc(OC(=O)c3cccc(C)c3)c3c(C)oc(C)c3c(=O)c2)cc1 | . | . | . | . | . | 12.6µM*
COc1ccc(NC(=O)C(C)Sc2nnc3c4c(nc(-c5ccc(OC)cc5)n23)CC(C)(C)OC4)cc1 (stereo not given) | 2.94µM* | -1.8 | 0.1% | ? | -1.4 | -0.3%
CCOc1ccc(Nc2nnc(Cc3ccc(OC)cc3)c(=O)[nH]2)cc1 | -12.0% | 2.3 | . | 0.0% | 0.9 | 9.9%
CN(C)CCCN1c2ccccc2CCc2ccc(Cl)cc21 | 13.1µM* | -4.2 | -33.1% | ? | -16.2 | -25.9%
CCc1ccc(NC(=O)c2sc3nc(C)c(Cl)c(C)c3c2N)cc1 | . | . | . | . | . | 3.6%
O=C1CSC(=S)N1/N=C/c1cc(Br)c(O)c(Br)c1 | -2.3% | -1.6 | -30.2% | ? | -13.3 | 20µM*
Cc1cc(C)c2c(N)c(C(=O)Nc3cccc(C)c3C)sc2n1 | 1.6% | 11.5* | 3.0% | 25.7% | 7.8 | 6.1%
CC1(c2nnc(Cc3ccccc3)o2)CC(c2ccc([N+](=O)[O-])cc2)=NO1 (stereo not given) | -2.4% | 1.5 | -44.0% | 41.8% | 10.9 | 6.31µM*
SMILES | Pf growth 48h | CHX counter | NS1 function inh | Pf growth 96h | Shiga inhibitor | Sm TGR block
C=C1CC[C@H](O)C/C1=C/C=C1\CCC[C@]2(C)[C@@H]([C@H](C)CCCC(C)(C)O)CC[C@@H]12 | ? | . | . | -23.6% | . | .
COc1ccc(C(=O)Nn2c(SCC(=O)NC3CCCC3)nc3ccccc3c2=O)cc1 | 306.5% | 68.9* | 17.6% | i | 46.5 | -26.0%
O=C(CNC(=S)N(Cc1ccccc1)Cc1ccccc1F)NCCc1ccccc1 | ? | 0.4 | . | ? | -14.8 | 12.1%
Cc1ccc(C(=O)NC(=S)Nc2ccc3c(c2)OCCO3)c(C)c1 | 48.7% | 33.2* | -48.1% | ? | 71.0* | ?
CC(=O)Nc1ccc(N2CCc3c(C)c(C#N)c4nc5ccccc5n4c32)cc1 | 15.3% | -3.6 | 15.6% | 47.6% | -3.4 | -6.5%
O=C(COC(=O)c1cccc(F)c1)Nc1cccnc1Cl | -4.8% | 12.2 | . | 45.3% | 14.2 | -8.3%
COC(=O)CN(Cc1ccco1)S(=O)(=O)c1ccccc1 | ? | 1.2 | 8.8% | . | -0.7 | 22.4µM*
CCOC(=O)CN1CC23C=CC(O2)C(C(=O)Nc2cc(OC)ccc2OC)C3C1=O (stereo not given) | 27.5% | 5.9 | 7.8% | ? | 14.4 | -4.9%
COC(=O)c1ccc(NC(=O)c2ccccc2SC)cc1 | 66.5% | 27.3* | -43.2% | 96.0% | 46.2* | 6.4%
COc1ccc(C(=O)OCC(=O)NCCCc2ccccc2)cc1[N+](=O)[O-] | 15.3% | 4.8 | 0.6% | 22.2% | 12.4 | .
Fc1ccc(-c2csc(-c3cccnc3)n2)cc1F | . | 22.5 | -86.3% | 0.0% | 60.9* | 7.3%
CC(C)c1nc(CNC(=O)c2cc(COc3c(F)cccc3F)on2)cs1 | 10.4% | 0.7 | -2.0% | -21.6% | -3.4 | -6.9%
CCCCCCC[N+](CC)(CC)CCCCc1ccc(Cl)cc1 | 0.465µM* | . | . | 0.465µM* | . | -0.8%
COc1ccc(OC)c(/C=N/NC(=O)c2ccc(Cn3cc([N+](=O)[O-])cn3)o2)c1 | 25.8% | -0.9 | ? | 5.8% | -0.6 | 3.3%
Cc1ccc(C(N)=Nc2ccccc2)cc1 | 46.9% | 15.9* | -8.3% | 70.3% | 46.0 | -2.2%
O=C(c1ccccc1)n1c(=S)nc2ccccn21 | 227.3% | 52.3* | -13.5% | 4.9%[5.75 µM] | 96.9* | 2.7%
Cn1c(=O)c(=O)n(C)c2cc(S(=O)(=O)CCC(=O)Nc3cccc(C(F)(F)F)c3)ccc21 | 10.4% | 21.9 | 20.1% | 10.4µM* | -0.8 | 1.4%
CCOc1ccc(C(=O)CCCC(=O)c2ccc(OCC)cc2)cc1 | 56.9% | 47.1* | -9.3% | ? | . | 6.5%
COC(=O)[C@@]12CCCCN1[C@H](c1ccc(-c3cccc(Cl)c3)c(OC)c1)[C@@H]1C(=O)N(C)C(=O)[C@@H]12 | 9.28µM* | . | . | 7.38µM* | . | 4.3%
CN(C)Cc1cc(O)c(CN(C)C)cc1O | -16.1% | -1.9 | 8.2% | 32.4% | -4.8 | 2.51µM*
Cc1cccc(/C(N)=N/OC(=O)CCC2CCCCC2)c1 | 15.8% | 17.7 | -28.1% | ? | 28.7 | -12.4%
CC(=O)c1ccc2c(c1)Cc1cc(C(C)=O)ccc1-2 | 271.1% | 30.8* | 7.4% | 5.22µM* | 133.5* | 4.6%
